Test results as given in the supplement of paper PMC6555819.

Columns and labels:
Assay in all cases: PBM binding z-score (relative to random genomic background probes); higher = stronger binding; sequences stand for … in GC…GCGATTGACAGCGTAGAATGAAGG
[1] = system: FXR:RXRa (NR concentration 270 nM, RXRa partner concentration 90 nM)
In short: (§1)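 Custom Agilent 4×180K protein-binding microarrays carried double-stranded probes. Their 34-nt variable regions held direct-repeat seeds, single-nucleotide variants, half-site ablations and random human genomic background sequences. Arrays were incubated 1 h with ligand-free nuclear receptor dimers in PBS pH 7.4, 2% milk, 0.02% Triton X-100, 1 mM DTT, 0.2 mg/mL BSA and 0.4 mg/ml salmon testes DNA. Antibodies against each partner (one per run) detected binding, and scanned fluorescence was regression-normalized. Binding z-scores use random background probes as reference.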

[2] = system: LXRa:RXRa (NR concentration 270 nM, RXRa partner concentration 90 nM)
In short: as §1

[3] = system: LXRa homodimer (NR concentration 270 nM)
In short: as §1

[4] = system: LXRb:RXRa (NR concentration 270 nM, RXRa partner concentration 90 nM)
In short: as §1

[5] = system: PPARa:RXRa (NR concentration 270 nM, RXRa partner concentration 90 nM)
In short: as §1

[6] = system: PPARg:RXRa (NR concentration 180 nM, RXRa partner concentration 90 nM)
In short: as §1

[7] = system: PPARg:RXRa 270nM:90nM, anti-RXR (NR concentration 270 nM, RXRa partner concentration 90 nM)
In short: as §1

[8] = system: PPARg:RXRa 30nM:10nM, anti-RXR (NR concentration 30 nM, RXRa partner concentration 10 nM)
In short: as §1

[9] = system: PPARg:RXRa 90nM:30nM, anti-RXR (NR concentration 90 nM, RXRa partner concentration 30 nM)
In short: as §1

[10] = system: PPARg:RXRa DBDmut IVT, anti-RXR (DBD mutation: RXRa K156A/R161A, NR concentration 270 nM, RXRa partner concentration 90 nM)
In short: as §1

[11] = system: PPARg:RXRa IVT, anti-PPARg (NR concentration 270 nM, RXRa partner concentration 90 nM)
In short: as §1

[12] = system: PPARg homodimer (NR concentration 180 nM)
In short: as §1

[13] = system: PXR:RXRa (NR concentration 270 nM, RXRa partner concentration 90 nM)
In short: as §1

[14] = system: PXR homodimer (NR concentration 270 nM)
In short: as §1

[15] = system: RARa:RXR (NR concentration 270 nM, RXRa partner concentration 90 nM)
In short: as §1

[16] = system: RARa homodimer (NR concentration 270 nM)
In short: as §1

[17] = system: RARb:RXRa (NR concentration 270 nM, RXRa partner concentration 90 nM)
In short: as §1

Sequence | PBM binding z-score [1] | PBM binding z-score [2] | PBM binding z-score [3] | PBM binding z-score [4] | PBM binding z-score [5] | PBM binding z-score [6] | PBM binding z-score [7] | PBM binding z-score [8] | PBM binding z-score [9] | PBM binding z-score [10] | PBM binding z-score [11] | PBM binding z-score [12] | PBM binding z-score [13] | PBM binding z-score [14] | PBM binding z-score [15] | PBM binding z-score [16] | PBM binding z-score [17]
TCGAGTAGGTTAGGGGGGCATTCAGGGATGAAGA | 3.28 | 3.15 | 1.42 | 5.64 | 3.3 | 5.66 | 4.97 | 3.63 | 5.01 | 4.38 | 5.24 | 2.84 | 3.99 | 3.93 | 3.47 | 2.35 | 3.15
CTATGTAGGTTAAGAGGGTCATTCAGTTTGAAAG | 2.95 | 3.05 | 1.07 | 2.93 | 4.89 | 5.88 | 5.47 | 2.95 | 4.99 | 7.34 | 7.14 | 2.35 | 3.96 | 5.84 | 3.56 | 0.734 | 2.63
CTATGTAGGTTAACGGGGTCATTCAGTTTGAAAG | 5.18 | 5.6 | 2.97 | 5.87 | 6.19 | 7.77 | 6.92 | 4.45 | 6.47 | 7.65 | 7.78 | 2.41 | – | 12.2 | 6.06 | 0.661 | 3.57
TCGAGTAGGTTACGGAGGCATTCAGGGATGAAGA | 0.282 | 0.497 | -0.597 | 0.121 | 1.57 | 1.39 | 1.81 | 1.08 | 1.75 | 3.09 | 3.05 | 0.325 | 0.0271 | -0.388 | 0.547 | -0.666 | 0.731
CCGAGTAGGTTACGAGGGCGCATTCAGTGCGAAT | 0.0416 | 1.77 | -0.35 | 0.425 | 1.72 | 2.6 | 2.55 | -0.0123 | 1.62 | 4.97 | 4.85 | -0.00528 | 0.483 | -0.379 | – | -0.752 | 1.29
CCGAGTAGTTTACGAGGGGGCATTCAGTGCGAAT | 1.62 | 4.8 | 0.906 | 4.15 | 2.17 | -0.276 | 1.08 | 0.469 | 1.59 | 1.32 | 0.828 | 0.86 | 3.29 | 4.22 | 2.06 | 0.00505 | 1.4
CCGGGTAGGTTACGAGGGGGCATTCAGTGCGAAT | 2.48 | 7.2 | 1.5 | 6.39 | 3.54 | 1.6 | 2.96 | 1.05 | 2.49 | 1.95 | 4.17 | 1.56 | 5 | 4.47 | 3.19 | 0.857 | 2.21
CCGAGTAGGTTACGAGGGGGCATTGAGTGCGAAT | 2.26 | 7.11 | 1.25 | 6.12 | 3.55 | 2.61 | 3.24 | 1.03 | 2.58 | 4.78 | 4.42 | 1.95 | 5.05 | 8.74 | 2.91 | 0.485 | 2.02
CTATGTAGGTTAAGGGGGTCATCCAGTTTGAAAG | 4.86 | 4.86 | 2.5 | 6.27 | 6.19 | 8.53 | 7.67 | 6.02 | 7.82 | 7.02 | 7.73 | 3.6 | 5.82 | 9.26 | 5.73 | 1.05 | 3.65
TCTAGTAGGTTACGGGGGCATTCAGGGATGAAGA | 3.33 | 3.71 | 1.27 | 5.76 | 4.95 | 8 | 6.8 | 5.71 | 6.87 | 6.73 | 7 | 2.93 | 3.79 | 2.71 | 3.63 | 1.37 | 3.21
TCGAGTAAGTTACGGGGGCATTCAGGGATGAAGA | 1.79 | 1.83 | 0.43 | 4.1 | 2.64 | 1.06 | 1.98 | 1.45 | 1.77 | 1.55 | 3.02 | 0.93 | 2.63 | 1.19 | 2.22 | 0.119 | 1.34
TCGAGTAGGTTACGGGTGCATTCAGGGATGAAGA | 0.435 | 0.756 | -0.274 | 0.94 | 2.22 | 2.3 | 2.7 | 2.01 | 2.23 | 2.9 | 3.34 | 0.289 | 1.62 | 0.692 | 1.33 | -0.909 | 0.994
CCGAGTAGGTTCCGAGGGGGCATTCAGTGCGAAT | 0.618 | 1.8 | 1.32 | 4.15 | 2.04 | -0.00423 | 1.42 | 0.548 | 0.958 | 1.28 | 2.13 | 1.1 | – | 6.61 | 2.14 | 0.637 | 1.3
CCGTGTAGGTTACGAGGGGGCATTCAGTGCGAAT | 2.88 | 7.45 | 2.37 | 6.73 | 3.56 | 2.16 | 3.34 | 1.52 | 2.52 | 3.52 | 4.85 | 2.84 | 5.31 | 7.2 | 3.23 | 1.33 | 2.47
TCGAGTAGCTTACGGGGGCATTCAGGGATGAAGA | 1.64 | 1.5 | 0.141 | 3.47 | 2.12 | – | 2.1 | 2.18 | 2.37 | 1.25 | 2.26 | 0.346 | 2.21 | 1.09 | 1.47 | -0.926 | 0.94
CCGAGTAGGATACGAGGGGGCATTCAGTGCGAAT | 0.863 | 1.35 | 0.542 | 3.08 | 1.75 | 0.323 | 1.47 | 0.0307 | 1.08 | 0.37 | 0.975 | 0.513 | 2.31 | 3.26 | 1.78 | -0.298 | 0.887
TCGAGTAGGTTGCGGGGGCATTCAGGGATGAAGA | 2.84 | 2.17 | 0.68 | 4.34 | 2.7 | 0.862 | 2.72 | 2.32 | 2.95 | 2.02 | 3.55 | 1.44 | 3.09 | 2.38 | 2.39 | 0.623 | 1.91
